Among the data in PubChem BioAssay are cell count values, retold here.

This assay is described as follows: sensitizers of A549 cells to miR-34 induction, primary screen, imaging, A549 dox-inducible miR-34, nuclei and caspase counts (AID 1347080). Also: test concentration not given here. The following applies: A549 miR-34 inducible, Hoechst nuclei count, 48 h; measured here: total cells with miR-34 induction; stronger effect = lower value.
As for `CC(C)(CO)C(O)C(=O)NCCC(=O)O` (configuration not stated), the cell count was 8190. Turning to `CCC(=O)O[C@H]1CCC2C3CCc4cc(O)ccc4C3CC[C@@]21C` (some centres not stated), the cell count is 10500. As for `CC/C=C\C/C=C\C/C=C\C/C=C\C/C=C\CCCC(=O)OCC`, the cell count was found to be 11500. `Oc1cc(O)c2c(c1)OC(c1ccc(O)c(O)c1)C(O)C2` (configuration not stated): the cell count stood at 9500. For `CC[N+]1(C)[C@@H]2CC[C@H]1CC(OC(=O)[C@H]1CCC(C(=O)OC3C[C@H]4CC[C@@H](C3)[N+]4(C)CC)(c3ccccc3)c3ccccc31)C2` (some centres not stated) the value was 9010. For `CCC(C)N1CCC2(CC1)N=c1c(c3c4c5c(C)c(O)c3c(O)c1=NC(=O)/C(C)=C/C=C/[C@H](C)[C@H](O)[C@@H](C)[C@@H](O)[C@@H](C)[C@H](OC(C)=O)[C@H](C)[C@@H](OC)/C=C/O[C@@](C)(O5)C4=O)N2` (some centres not stated) the value was 8510.

For `CCC(C)[C@H]1O[C@]2(CC[C@@H]1C)C[C@@H]1C[C@@H](C/C=C(\C)[C@@H](OC3C[C@H](OC)C(O[C@H]4C[C@H](OC)[C@@H](O)[C@H](C)O4)[C@H](C)O3)[C@@H](C)/C=C/C=C3\CO[C@@H]4[C@H](O)C(C)=C[C@@H](C(=O)O1)[C@]34O)O2` (some centres not stated), the cell count came out at 4770. In the case of `c1ccc(-c2[nH]ncc2-c2ccnc3ccccc23)nc1`, the cell count turned out to be 4970. With `C[C@H]1[C@H](C)CC[C@]2(C(=O)O[C@@H]3O[C@H](COC4O[C@H](CO)[C@@H](OC5O[C@@H](C)[C@H](O)[C@@H](O)[C@H]5O)[C@H](O)[C@H]4O)[C@@H](O)[C@H](O)[C@H]3O)CC[C@]3(C)C(=CC[C@@H]4[C@@]5(C)C[C@@H](O)[C@H](O)[C@@](C)(CO)C5CC[C@]43C)[C@H]12` (some centres not stated), the cell count was found to be 8940.

Regarding `CCOC(=O)Oc1c(OC)cc(C(=O)O[C@@H]2C[C@@H]3CN4CCc5c([nH]c6cc(OC)ccc56)[C@H]4C[C@@H]3[C@H](C(=O)OC)[C@H]2OC)cc1OC`, the cell count is 6440. For `CC(=O)N[C@@H]1[C@@H](O[C@H](C)C(=O)O)[C@H](O)[C@@H](CO)O[C@@H]1O`, the cell count came to 8610.

On to `OCCN1C[C@@H](O)[C@@H](O)C(O)C1CO` (some centres not stated), for which the cell count was found to be 12600. Regarding `COc1cc2c(cc1OC)-c1[nH]nc(Nc3cccc(F)c3)c1C2`, the cell count was 1160. For the compound `CC(C)(C)NCC(O)COc1cccc2c1CC(O)C(O)C2` (configuration not stated), the cell count worked out at 8980. With `c1ccc2c3c([nH]c2c1)[C@H]1C2CCC([C@@H]4CCCN[C@H]24)N1CC3` (some centres not stated), the cell count stood at 7540. With `CC12CCC3c4ccc(OC(=O)c5ccccc5)cc4CCC3C1CCC2O` (configuration not stated), the cell count amounted to 9690. In the case of `Oc1cccc(-c2nc(N3CCOCC3)c3sccc3n2)c1`, the cell count was 2340. Regarding `CC(C)CC(=O)N[C@H](C(=O)NC(C(=O)NC(CC(C)C)[C@@H](O)CC(=O)N[C@@H](C)C(=O)N[C@@H](CC(C)C)[C@@H](O)CC(=O)O)C(C)C)C(C)C` (some centres not stated), the cell count worked out at 12400. For `CN1CC[C@]23c4ccccc4N[C@H]1[C@]21CCN(C)[C@H]3Nc2ccccc21` the value was 9800. With `COc1c2ccoc2nc2c(OC)c(OC[C@@H](O)C(C)(C)O)ccc12`, the cell count was 8040. For `CC1OC(O[C@H]2/C=C/C=C/C=C/C=C/C=C/C=C/C=C/[C@H](C)[C@@H](O)[C@@H](C)[C@H](C)OC(=O)CC(O)CC(O)CCC(O)C(O)CC(O)CC3(O)C[C@H](O)C(C(=O)O)C(C2)O3)C(O)[C@H](N)C1O` (some centres not stated), the cell count worked out at 10800.

In the case of `C=Cc1c(C)c2cc3nc(cc4[nH]c(cc5nc(cc1[nH]2)C(C)=C5CCC(=O)O)c(CCC(=O)O)c4C)[C@@]1(C)C3=CC=C(C(=O)OC)C1C(=O)OC` (some centres not stated), the cell count is 9050.
